Experimental findings from PubChem BioAssay (NCATS) are described below.

Experiment [1] is described as follows: OV-SAHO Cancer Cell Toxicity qHTS against the NCATS CANVASS Library (AID 1347348). Also: nearly all actives have a fitted effect of over 55% in size. Also: potency is read from the fitted curve at half-maximal effect. In a few lines: (§1)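 Bortezomib titration and single-dose wells served as plate controls. Test compounds, 11 points, acted on 1000 cells/well for 72 h at 37 degrees C; CellTiter-Glo luminescence quantified remaining viable cells.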
A general note: Quantitative high-throughput screening tests each substance at several concentrations.

Experiment [2] can be described thus: COV-362 Cancer Cell Toxicity qHTS against the NCATS CANVASS Library (AID 1347352). Also: potency is read from the fitted curve at half-maximal effect. The method, boiled down:
(§2)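 First, 1000 cells go into each well and rest for 4 hours. Next, an 11-point dilution range is pinned in. Plates then incubate 72 hours before CellTiter-Glo addition and luminescence reading.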

A short description of experiment [3]: A2780 Cisplatin Sensitive Ovarian Cancer Cell Toxicity qHTS against the NCATS CANVASS Library (AID 1347353). Also: nearly all actives have a fitted effect of over 60% in size. Also: potency is read from the fitted curve at half-maximal effect. In a few lines: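 Cells are plated at 750 per well and rest for 4 hours. Compounds are added across eleven concentrations, and incubated 72 hours before ATP is quantified by luminescence.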
Experiment [4] in a line: HEK293 24hr Apoptosis Induction qHTS against the NCATS CANVASS Library (AID 1347359). The method, boiled down: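 HEK293 cells (500/well, DMEM + 10% FBS) were exposed to compounds in an 11-point series for 24 hours at 37 degrees C, then caspase-3/7 activity was read by Caspase-Glo DEVD luciferase luminescence after 15 min.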
Experiment [5] is described as follows: SDT Cancer Cell Toxicity qHTS against the NCATS CANVASS Library (AID 1347365). Also: nearly all actives have a fitted effect of over 60% in size. Also: potency is read from the fitted curve at half-maximal effect. The method, boiled down: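 Cytotoxicity is measured from cellular ATP: compounds in an 11-point concentration series are pinned onto SDT cells, incubated 72 hr at 37C, then CellTiterGlo is added and luminescence read.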
Experiment [6] in a line: qHTS for ATAD5 Agonist screened against the NCATS CANVASS Library (AID 1347367).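 Also: luciferase reporter driven by ATAD5 which rises upon DNA damage.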 The method, boiled down:
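Step one plated reporter cells and let them acclimate 5hr. Step two pinned compounds with MMS as positive and 0.46% DMSO as negative control. After 16hr incubation, fluorescence viability then luminescence were read.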

The nature of experiment [7]: G06 Cancer Cell Toxicity qHTS against the NCATS CANVASS Library (AID 1347368). Also: nearly all actives have a fitted effect of over 60% in size. Also: potency is read from the fitted curve at half-maximal effect. The method, boiled down:
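Cells were plated at 500 per well, then compounds were added over an 11-point range. After 72 hr at 37C, CellTiterGlo was added and luminescence measured as ATP content.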

Experiment [8] is described as follows: DH5-alpha competent E. coli microbial cell viability qHTS against the NCATS CANVASS Library (AID 1347377). As to conditions: outcome: dose series up to 46.1 µM unless noted. In a few lines:
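Bacteria were dispensed at 0.2 OD, then compounds were pin-transferred. Plates were incubated overnight at 37C, after which BacTiter-Glo was added and luminescence measured 20 min later.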

Experiment [9] can be described thus: qHTS for H2AX Agonists against the NCATS CANVASS Library (AID 1347378).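 Also: phospho-H2AX S139 level in CHO-K1 lysates by TR-FRET emission ratio.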 In a few lines: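 Following overnight seeding, CHO-K1 cells are incubated with a concentration series of compound for 3 hr at 37C (final DMSO 0.76%). Cells are then lysed, detection antibodies added, and emission ratio 665/620 nm recorded after 24 hr at room temperature.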
The nature of experiment [10]: Inflammasome Signaling qHTS Counterscreen: IL-1-beta AlphaLISA counterscreen against the NCATS CANVASS Library (AID 1347381).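 Also: cell-free check with purified IL-1β in medium and no THP-1 cells; series mostly up to about 57 µM.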 The method, boiled down:
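Purified IL-1-beta (4 pg/well) + compound, 11-pt conc. series; acceptor beads 6 ug/mL + biotin-Ab 0.6 nM final, 1 h RT; SA-donor 24 ug/ml final, 30 min dark RT; read ex 680/em 615.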

Experiment [11] is described as follows: qHTS assay for small molecule disruptors of mitochondrial membrane potential screened against the NCATS CANVASS Library (AID 1347389). Also: nearly all actives have a fitted effect of over 60% in size. Also: potency is read from the fitted curve at half-maximal effect. In a few lines:
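Mitochondrial depolarization in HepG2 cells is scored as a falling aggregate-to-monomer fluorescence ratio after 1 hr compound exposure and 30 min staining with Mito-MPS dye at 37C, each compound tested as an 11-point titration.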

The nature of experiment [12]: qHTS for inhibitors of ER calcium dysfunction: SERCaMP assay screened against the NCATS CANVASS Library (AID 1347393). Also: nearly all actives have a fitted effect of over 40% in size. Also: potency is read from the fitted curve at half-maximal effect. The method, boiled down:
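qHTS in SH-SY5Y reporter cells: 16 h compound pretreatment, 4 h thapsigargin, then secreted Gaussia luciferase measured by luminescence.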

Experiment [13] in a line: Vero-766 cells viability qHTS against the NCATS CANVASS Library: Counterscreen for Zika virus inhibition assay (AID 1347394). Also: nearly all actives have a fitted effect of over 60% in size. Also: potency is read from the fitted curve at half-maximal effect. The method, boiled down: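 This cytotoxicity counterscreen uses African green monkey Vero 766 cells in the absence of Zika virus. Compounds are incubated with cells for 72 h, and ATP-based luminescence reports viability.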
Experiment [14] is described as follows: Redox Reaction Profiling qHTS: Assay Interference Panel against the NCATS CANVASS Library (AID 1347401). The method, boiled down: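 Quantitative HTS over an 11-point series was run in HEPES pH 7.3 with 50 mM NaCl, 200 uM DTT and 5 uM resazurin. Initial and 15-min resorufin fluorescence readings were taken.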
Experiment [15] in a line: Panc-1005 Cancer Cell Toxicity qHTS against the NCATS CANVASS Library (AID 1347349). Also: nearly all actives have a fitted effect of over 60% in size. Also: potency is read from the fitted curve at half-maximal effect. The method, boiled down:
as §1

A short description of experiment [16]: SW1088 Cancer Cell Toxicity qHTS against the NCATS CANVASS Library (AID 1347350). Also: nearly all actives have a fitted effect of over 75% in size. Also: potency is read from the fitted curve at half-maximal effect. In a few lines: as §1
The nature of experiment [17]: UWB1.289-WTBRCA1 Cancer Cell Toxicity qHTS against the NCATS CANVASS Library (AID 1347354). Also: potency is read from the fitted curve at half-maximal effect. In a few lines:
as §2

A short description of experiment [18]: U-118MG Cancer Cell Toxicity qHTS against the NCATS CANVASS Library (AID 1347351). In a few lines: as §1
A short description of experiment [19]: OV-KATE Cancer Cell Toxicity qHTS against the NCATS CANVASS Library (AID 1347345). In a few lines:
as §1

Experiment [20] can be described thus: KB-3-1 Cancer Cell Toxicity qHTS against the NCATS CANVASS Library (AID 1347366). Also: nearly all actives have a fitted effect of over 75% in size. The method, boiled down:
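Seed KB-3-1 cells at 500/well in DMEM with 10% FBS, add compounds, incubate 72 hr at 37C and 5% CO2, then add CellTiter-Glo and read luminescence after 10 minutes.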

Values without a mark were called inactive. Results filed as inconclusive are left out. Active and inactive are the calls of the source. Calls follow the shape of the dose curve; as a rule, active = well fitted curve in the direction sought with a large enough effect; inconclusive = small, poorly fitted or top-dose-only effect, or another doubt; inactive = no such curve, though single readings can be large; an effect the other way counts as inactive or inconclusive.

`CO/C=C/C(=O)c1cc2cnc3c(N)cc(=NC(=O)C(C)C)c([nH]1)c23`: the Potency in [1] is 0.0375 µM (active); in experiment [2], 0.211 µM (active); in [3] it was 0.0296 µM (active); in [5] it was 0.372 µM (active); in experiment [7], 0.132 µM (active); in experiment [11], 3.31 µM (active). In addition, the Potency in experiment [13] is 0.524 µM (active). For the same molecule, the Potency result in [4], in [6], in experiment [9], in experiment [12] and in experiment [14] was “inactive” in each case. For the same molecule, the outcome in [8] and in experiment [10] was inactive.

In the case of `CC(C)=CC[C@H]1C[C@@]2(CC=C(C)C)C(=O)[C@](CC=C(C)C)(C(=O)C(C(=O)c3ccccc3)=C2O)C1(C)C`, the Potency in experiment [1] is 14.9 µM (active); in [15], 13.3 µM (active); in [16] it was 4.21 µM (active); in experiment [3], 14.8 µM (active); in experiment [17], 11.8 µM (active); in [7] it was 20.9 µM (active). Besides, the Potency in [11] is 7.41 µM (active); in [12], 30.5 µM (active). For the same molecule, the Potency entry in [4], in [6], in experiment [9] and in [14] was “inactive” throughout. Also, the result in [8] was inactive.

Take `COC(=O)c1cc2cc3c(c(O)c2c(=O)o1)OC1(CC3)CC2=C(O1)C(=O)c1c(O)c(OC)cc(OC)c1C2=O` (stereo not drawn): the Potency in [15] was 21.1 µM (active); in [16], 13.3 µM (active); in experiment [3], 20.9 µM (active); in [11], 3.31 µM (active); in experiment [13], 26.3 µM (active). The Potency result in [18], in experiment [4], in experiment [6] and in experiment [12] was “inactive” each time. For the same molecule, the molecule was called inactive in experiment [8] and in experiment [10].

For the molecule `C/C(=C\[C@H](C)C(=O)C[C@H](O)CC1CC(=O)NC(=O)C1)[C@@H]1OC(=O)CCCC/C=C/C[C@@H](O)[C@@H]1C`, the Potency result in experiment [16], in experiment [4], in experiment [6], in experiment [9], in [11] and in [12] was “inactive” each time. For the same molecule, the Potency entry in experiment [13] and in experiment [14] was “inactive” in each case. The Potency in experiment [3] is 2.35 µM (active); in experiment [5], 1.66 µM (active); in experiment [7], 2.64 µM (active). Further, the call in experiment [8] and in experiment [10] was inactive.

On to `O=Cc1ccc2n1C[C@]1(OC2)O[C@H](CO)[C@@H](O)[C@@H]1O`, for which the Potency result in [19], in experiment [1], in [15], in experiment [16], in [18] and in experiment [2] was “inactive” throughout. Besides, the Potency entry in experiment [3], in [17], in experiment [4], in experiment [5], in [20] and in experiment [6] was “inactive” in each case. Also, the Potency entry in experiment [7], in experiment [9], in [11], in [12], in [13] and in experiment [14] was “inactive” each time.

On to `CC1(C)CC[C@]2(CO)CC[C@]3(C)C(=CCC4[C@@]5(C)CC[C@H](O)C(C)(C)C5CC[C@]43C)C2C1` (stereo partly drawn), for which the Potency result in experiment [19], in [1], in experiment [15], in experiment [16], in experiment [18] and in experiment [2] was “inactive” each time. For the same molecule, the Potency result in [3], in experiment [17], in [4], in experiment [5], in [6] and in [7] was “inactive” each time. For the same molecule, the Potency entry in [9], in experiment [11], in [12], in experiment [13] and in experiment [14] was “inactive” in each case. Moreover, the molecule was classed as inactive in experiment [8] and in experiment [10].

On to `O=C1CC(c2ccc(O)cc2)Oc2ccccc21` (stereo not drawn), for which the Potency result in [19], in experiment [15], in experiment [16], in [18], in experiment [2] and in experiment [20] was “inactive” throughout. The Potency entry in [9], in experiment [13] and in experiment [14] was “inactive” throughout. Further, the Potency was 13.3 µM (active) in experiment [1], 20.9 µM (active) in [5], 14.8 µM (active) in experiment [11] and 34.3 µM (active) in experiment [12]. The molecule was classed as inactive in experiment [10].

As to `C[C@@]12CCC[C@@](C)(C(=O)O)[C@H]1C[C@@H](O)[C@@]13C[C@@H](CC[C@@H]21)[C@](C)(O)C3`, the Potency entry in experiment [19], in experiment [1], in experiment [15], in [16], in [18] and in experiment [2] was “inactive” throughout. Moreover, the Potency entry in [3], in experiment [17], in [4], in experiment [5], in [7] and in experiment [9] was “inactive” throughout. In addition, the Potency entry in experiment [11], in [12], in experiment [13] and in experiment [14] was “inactive” throughout. Also, the result in experiment [8] and in experiment [10] was inactive.

For the molecule `[C-]#[N+][C@@]12C(=O)[C@@H]3[C@@H](O[C@@]4(C(=O)N(C)c5cccc1c54)C3(C)C)C(=O)[C@@]2(C)C=C`, the Potency entry in [19], in [1], in experiment [15], in experiment [16], in experiment [18] and in [2] was “inactive” each time. Moreover, the Potency entry in experiment [3], in [17], in experiment [5], in experiment [7], in experiment [9] and in [13] was “inactive” in each case. The Potency result in [14] was “inactive”. Also, the outcome in [8] was inactive.

Consider `C=C1CCC2C(C)(C(=O)O)CCC(CC/C(C)=C/C(=O)NC(CCC(N)=O)C(=O)O)[C@@]2(C)C1` (stereo partly drawn), for which the Potency entry in experiment [19], in experiment [1], in [15], in [16], in [18] and in experiment [2] was “inactive” each time. The Potency result in experiment [3], in [17], in experiment [5], in experiment [20], in experiment [7] and in [9] was “inactive” in each case. Also, the Potency entry in [11], in [12], in experiment [13] and in experiment [14] was “inactive” throughout. The result in experiment [8] and in experiment [10] was inactive.

`C=C[C@]1(C)CC[C@@H]([C@H](C)C(=O)CC=C(C)C)O1`: the Potency entry in experiment [19], in [1], in experiment [15], in experiment [16], in experiment [18] and in [2] was “inactive” in each case. Moreover, the Potency result in experiment [3], in experiment [17], in experiment [4], in experiment [5], in experiment [20] and in experiment [6] was “inactive” in each case. Besides, the Potency result in [7], in [9], in experiment [11], in experiment [13] and in experiment [14] was “inactive” in each case. Also, the call in [8] and in [10] was inactive.

Regarding `CCC(C)=C1OC(=O)[C@H](C)[C@H](O)[C@H](Cc2cccnc2)NC(=O)C(NC(=O)c2ncccc2O)C(C)OC1=O` (stereo partly drawn), the Potency entry in [19], in experiment [1], in experiment [15], in experiment [16], in [18] and in experiment [2] was “inactive” each time. For the same molecule, the Potency result in experiment [3], in experiment [17], in experiment [4], in experiment [5], in experiment [20] and in [6] was “inactive” each time. For the same molecule, the Potency entry in [7], in experiment [9], in experiment [11] and in experiment [14] was “inactive” in each case. The molecule was called inactive in experiment [10].
